The source of these data is PubChem BioAssay (NCI).

This is part of a sample that, as a whole, favours compounds with a hit. Of some 83,000 tested, about 20% had one in any assay.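 Step 1: grow cells in 96-well plates. Step 2: add test compound at a single concentration. Step 3: incubate 48 h. Step 4: record percent growth.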 Unmarked numbers belong to inactive results. Activity calls are given as the source filed them. How the source made its calls: active means growth percent below 10; inactive means the rest.

Among the test systems are RPMI-8226 leukemia; OVCAR-8 ovarian; OVCAR-5 ovarian; OVCAR-4 ovarian; SK-OV-3 ovarian; IGROV1 ovarian; OVCAR-3 ovarian; HS 578T breast; NCI/ADR-RES ovarian; T-47D breast; BT-549 breast; MDA-MB-435 melanoma; SW-620 colon; MCF7 breast; HCT-116 colon; HCC-2998 colon; KM12 colon.
What all share (experiment): NCI-60 one-dose screen, 48 h (100 = growth as untreated, 0 = no growth, -100 = all killed)
Common to all, as to settings: 10 µM unless noted

As for `COc1cc(/C=C\c2cc(OC)c(OC)c(OC)c2)cc(N)c1OC`, the growth with RPMI-8226 leukemia is 89.7%; in the experiment on OVCAR-8 ovarian, 89.3%; with OVCAR-5 ovarian it was 87.7%; in the experiment with OVCAR-4 ovarian it was 128%; with SK-OV-3 ovarian, 92.2%; in the experiment on IGROV1 ovarian, 74.6%. Further, the growth is 99.6% in the experiment with OVCAR-3 ovarian; 90.1% in the experiment with HS 578T breast; 69.7% in the experiment on NCI/ADR-RES ovarian; 82.8% with T-47D breast; 75.9% in the experiment with BT-549 breast; 1.87% (active) in the experiment with MDA-MB-435 melanoma. Moreover, the growth in the experiment on SW-620 colon was 75%; in the experiment with MCF7 breast it was 85.4%; in the experiment on HCT-116 colon it was 79.1%; with HCC-2998 colon, 73.1%; with KM12 colon it was 54.9%.
Take `Cc1c(C)c([N+](=O)[O-])c(C)c([N+](=O)[O-])c1C`: the growth was 102% with RPMI-8226 leukemia; 104% in the experiment on OVCAR-8 ovarian; 104% with OVCAR-5 ovarian; 99.5% in the experiment with OVCAR-4 ovarian; 114% in the experiment with SK-OV-3 ovarian; 104% with IGROV1 ovarian. For the same compound, the growth with OVCAR-3 ovarian is 109%; with HS 578T breast, 102%; in the experiment with NCI/ADR-RES ovarian, 108%; in the experiment on T-47D breast, 113%; with BT-549 breast it was 95.8%; with MDA-MB-435 melanoma it was 115%. For the same compound, the growth is 109% in the experiment on SW-620 colon; 97.3% in the experiment on MCF7 breast; 105% in the experiment with HCT-116 colon; 112% in the experiment with HCC-2998 colon; 108% in the experiment with KM12 colon.
With `COc1cc(/C=C\c2cc(OC)c(OC)c(OC)c2)cc(NC(=O)/C=C/c2cc(OC)c(OC)c(OC)c2)c1OC`, the growth in the experiment on RPMI-8226 leukemia is 45%; with OVCAR-8 ovarian, 56.6%; in the experiment on OVCAR-5 ovarian it was 77.3%; with OVCAR-4 ovarian it was 61%; in the experiment with SK-OV-3 ovarian, 50.8%; in the experiment with IGROV1 ovarian, 52.8%. Besides, the growth in the experiment with OVCAR-3 ovarian was 51.1%; in the experiment on HS 578T breast, 68.6%; in the experiment on NCI/ADR-RES ovarian, 17.8%; with T-47D breast it was 19.6%; in the experiment with BT-549 breast, 26.2%; with MDA-MB-435 melanoma, -13.1% (active). Besides, the growth is 57% in the experiment on SW-620 colon; 27.6% in the experiment with MCF7 breast; 41.1% in the experiment with HCT-116 colon; 70.8% with HCC-2998 colon; 28.7% with KM12 colon.
Take `O=C(/C(=C\c1ccc([N+](=O)[O-])cc1)S(=O)Cc1ccc(Cl)cc1)c1ccc(Cl)cc1` (stereo unspecified): the growth in the experiment with RPMI-8226 leukemia is 1.3% (active); in the experiment on OVCAR-8 ovarian, 73.6%; in the experiment on OVCAR-5 ovarian, 73.6%; with OVCAR-4 ovarian, 81.1%; in the experiment on SK-OV-3 ovarian, 105%; with IGROV1 ovarian it was 62.7%. Further, the growth in the experiment on OVCAR-3 ovarian was 73.7%; in the experiment with HS 578T breast, 85.1%; in the experiment on NCI/ADR-RES ovarian it was 71.7%; with T-47D breast, 51.6%; with BT-549 breast, 94.6%; in the experiment with MDA-MB-435 melanoma, 82.6%. For the same compound, the growth in the experiment on SW-620 colon is 28%; in the experiment on MCF7 breast it was 49%; in the experiment on HCT-116 colon, 4.9% (active); in the experiment on HCC-2998 colon it was 80.4%; with KM12 colon, 73.8%.
As for `COc1cc(/C=C/C(=O)c2nc3cc(F)ccc3nc2C)cc(OC)c1OC`, the growth in the experiment on RPMI-8226 leukemia is -4.08% (active); in the experiment with OVCAR-8 ovarian, 36%; in the experiment on OVCAR-5 ovarian, 89.7%; in the experiment on OVCAR-4 ovarian, 77.8%; with SK-OV-3 ovarian it was 113%; in the experiment with IGROV1 ovarian, 34.8%. Further, the growth in the experiment with OVCAR-3 ovarian was 55.3%; with HS 578T breast it was 61.4%; in the experiment with NCI/ADR-RES ovarian, 41.3%; with T-47D breast, 48%; in the experiment with BT-549 breast, 112%; in the experiment with MDA-MB-435 melanoma, 75%. The growth is 29.9% in the experiment with SW-620 colon; 34.1% with MCF7 breast; 44.5% with HCT-116 colon; -4.35% (active) with HCC-2998 colon; 36.2% in the experiment on KM12 colon.
As to `Cc1ccc(-c2nc3ccccn3c2/C=C2/C(=O)Nc3cc(Cl)ccc32)cc1`, the growth was 93.6% with RPMI-8226 leukemia; 91.7% in the experiment on OVCAR-8 ovarian; 101% with OVCAR-5 ovarian; 74.7% in the experiment with OVCAR-4 ovarian; 94.4% in the experiment on SK-OV-3 ovarian; 81.3% with IGROV1 ovarian. In addition, the growth is 93.7% in the experiment with OVCAR-3 ovarian; 101% in the experiment on HS 578T breast; 27% in the experiment on NCI/ADR-RES ovarian; 74.6% in the experiment with T-47D breast; 70.9% with BT-549 breast; -12.7% (active) in the experiment on MDA-MB-435 melanoma. The growth was 49% in the experiment on SW-620 colon; 33.5% in the experiment on MCF7 breast; 26.5% with HCT-116 colon; 92.2% in the experiment with HCC-2998 colon; 31.9% in the experiment on KM12 colon.
Consider `Oc1ccc(C(c2ccc(O)cc2)c2ccc(Br)cn2)cc1`, for which the growth with RPMI-8226 leukemia is 119%; with OVCAR-8 ovarian, 2.17% (active); in the experiment on OVCAR-5 ovarian, 78.4%; with OVCAR-4 ovarian it was -38.1% (active); with SK-OV-3 ovarian, 65.4%; in the experiment with IGROV1 ovarian it was 11.8%. For the same compound, the growth is -37.4% (active) in the experiment with OVCAR-3 ovarian; -35.6% (active) with HS 578T breast; -38.7% (active) in the experiment with NCI/ADR-RES ovarian; -38.5% (active) with T-47D breast; -42.6% (active) in the experiment on BT-549 breast; 100% with MDA-MB-435 melanoma. In addition, the growth in the experiment on SW-620 colon was 102%; in the experiment with MCF7 breast, -20.5% (active); in the experiment with HCT-116 colon, 19.4%; in the experiment on HCC-2998 colon, 3.49% (active); in the experiment on KM12 colon it was 16%.
For `Cc1c2cc[nH]c(=O)c2c(C)c2c1[nH]c1cc(OCCN3CCN(C)CC3)ccc12`, the growth with RPMI-8226 leukemia was -8.18% (active); in the experiment on OVCAR-8 ovarian it was 5.54% (active); in the experiment on OVCAR-5 ovarian, 16.1%; in the experiment on OVCAR-4 ovarian, -1.71% (active); with SK-OV-3 ovarian it was -1.65% (active); in the experiment with IGROV1 ovarian, 20.2%. Also, the growth was 17.1% with OVCAR-3 ovarian; 15.1% with HS 578T breast; 23.2% in the experiment on NCI/ADR-RES ovarian; 22.7% in the experiment with T-47D breast; 33.3% in the experiment with BT-549 breast; 4.54% (active) in the experiment with MDA-MB-435 melanoma. Moreover, the growth in the experiment on SW-620 colon was 9.61% (active); in the experiment with MCF7 breast, -11.6% (active); in the experiment on HCT-116 colon, 7.2% (active); with HCC-2998 colon, 35%; with KM12 colon, 8.55% (active).
